Results on five compounds are retold here after PubChem BioAssay AID1048 (The Scripps Research Institute Molecular Screening Center, 2008).

The structures appear in SMILES notation. About 390 (0.39%) of roughly 99,000 compounds were called active. Rule as the data show it: active = TR-FRET ratio above about 2000; inactive = the rest. Many of the other results were omitted from the sample, so actives are more common in it than they were.

The experiment in a line: TR-FRET detection interference compounds, artefact control for PPARgamma SRC-3 recruitment agonists, biochemical, TR-FRET ratio (AID 1048). The note with it: TR-FRET artefact counter-screen, PPARgamma/SRC-3 format; at 8 µM; hits give high values.
`COc1cc(-n2c(=S)[nH]c3ccc(C)cc3c2=O)c(Cl)cc1Cl`: the TR-FRET ratio is 2500 (active).
As for `Cc1cccc(-n2c(O)c(/C=N/N3CCOCC3)c(=O)[nH]c2=S)c1`, the TR-FRET ratio was 1680 (inactive).
For the compound `O=C(CCNS(=O)(=O)c1ccccc1)Nc1ccc(Cl)cc1C(=O)c1ccccc1`, the TR-FRET ratio is 1450 (inactive).
The figure for `Cc1ccccc1N1C(=O)NC(=O)/C(=C\c2cc(C)n(C)c2C)C1=O` is 1530 (inactive).
In the case of `O=C(Cc1ccccc1)N1CCN(C2CCCCCC2)CC1`, the TR-FRET ratio was 1380 (inactive).
